Compound activity: PubChem, National Center for Advancing Translational Sciences (NCATS)
Most compounds without a hit are left out; they make up all but 1.3% or so of the library.
TrxR1 inh: blocks rat thioredoxin reductase 1; O89049; recombinant rTrxR1, NADPH fluorescence consumption, selenite substrate; Potency, µM (doses to about 114 µM), for inactives: at the highest dose activity change, negative = inhibition, usual class: inhibitors; actives 1% (n = 390,000); also: potency is read from the fitted curve at half-maximal effect; nearly all actives have a fitted effect of over 65% in size
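Rat TrxR1 (90 nM in the dispensed reagent) was pre-reduced with 400 uM NADPH for 5 min at room temperature, then incubated with compound for 15 min. After 400 uM selenite was added, NADPH fluorescence (Ex 340/Em 450 nm) was followed for 8 min.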
GALK inh: galactokinase (human) inhibition; P51570; Purified GALK, Kinase-Glo residual ATP luminescence; Potency, µM (top dose mostly 57.5 µM), for inactives: at the top dose activity change, negative = inhibition, most hits filed as inhibitors; actives 0.007% (n = 270,000); AID 1868; also: potency is read from the fitted curve at half-maximal effect
Target sequence (P51570 whole entry, looked up): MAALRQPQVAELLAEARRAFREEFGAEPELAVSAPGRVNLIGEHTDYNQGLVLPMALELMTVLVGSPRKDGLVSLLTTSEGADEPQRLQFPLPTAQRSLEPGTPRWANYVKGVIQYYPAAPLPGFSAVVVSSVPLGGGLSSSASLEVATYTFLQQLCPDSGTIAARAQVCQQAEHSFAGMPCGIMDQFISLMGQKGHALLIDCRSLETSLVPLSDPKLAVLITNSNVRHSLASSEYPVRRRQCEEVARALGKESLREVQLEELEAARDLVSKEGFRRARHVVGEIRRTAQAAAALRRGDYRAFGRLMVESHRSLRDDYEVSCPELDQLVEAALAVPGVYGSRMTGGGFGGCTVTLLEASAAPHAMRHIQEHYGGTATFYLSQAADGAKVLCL
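Kinase-Glo Plus luminescence measured ATP left after a 1 h room-temperature reaction. The reaction used 5 nM GALK, 100 uM galactose and 35 uM ATP at pH 8.0 (20 mM HEPES, 5 mM MgCl2, 60 mM NaCl, 1 mM DTT, 0.01% BSA).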
Giardia killer: kills Giardia lamblia. Giardia lamblia trophozoite viability. activity change, % at 7.66 µM, hits read low. actives 0.15% (n = 340,000). AID 540267; in the data active = activity change below about -80%; inconclusive = between about -30% and that limit;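 also: parasites exposed to compound for two days anaerobically before the ATP read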
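Viability, read as ATP luminescence: trophozoites at 100 cells/well, compound added, 48 hrs anaerobic at 37 deg C, then 15-30 min room-temperature development before reading.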
Pin1 inh: blocks the human prolyl isomerase Pin1; actives 0.009% (n = 390,000); Pin1 FP peptide displacement, HiFluor488, 10 min; AID 504891; Q13526; Potency, µM (highest dose often 115 µM), for the others: at the top dose activity, negative = inhibition, most hits filed as inhibitors; active = well fitted inhibition curve with a large enough effect in the polarisation, with a control signal flat, not every such curve was filed as active; inconclusive = small, poorly fitted or top-dose-only effect, or effect the other way, or a change in a side signal; inactive = no such curve, though single readings can be large or run the other way; the % refers to the polarisation; also: potency is read from the fitted curve at half-maximal effect
Target sequence (Q13526 whole entry, looked up): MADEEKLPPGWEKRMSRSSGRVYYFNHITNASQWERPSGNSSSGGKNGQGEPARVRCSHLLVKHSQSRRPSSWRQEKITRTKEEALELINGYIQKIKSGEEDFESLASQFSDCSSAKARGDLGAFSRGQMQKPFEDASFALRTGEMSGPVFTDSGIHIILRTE
TrxR1 substrate: rat thioredoxin reductase 1 substrate activity; purified TrxR1 substrate turnover, NADPH consumption readout; Potency, µM (highest dose often 114 µM), for the others: top-dose activity change, negative = substrate turnover; actives 0.01% (n = 390,000); AID 588456; also: potency is read from the fitted curve at half-maximal effect; nearly all actives have a fitted effect of over 50% in size
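Rat TrxR1, dispensed at 90 nM, was prereduced with 400 uM NADPH (final) for 5 min at ~22 deg C, then incubated with compound 15 min before 400 uM selenite. A first-read NADPH fluorescence drop versus no-compound background flagged substrates.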
KAT2A inh: blocks human GCN5L2 histone acetyltransferase | Q92830 | actives 0.21% (n = 390,000) | GCN5L2 HAT assay, ThioGlo1 CoA-SH fluorescence | AID 504327 | Potency, µM (titrated, usually from 58.9 µM), without a hit: top-dose activity change, negative = inhibition, usual class: inhibitors; also: potency is read from the fitted curve at half-maximal effect
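Free CoA generated was detected with ThioGlo1 (50uM) fluorescence at Ex340nm/Em540nm, read immediately and after 20 min at room temperature. Enzyme, 20 nM in HEPES pH 7.5 buffer, saw compounds 15 min before adding 75uM H3(1-25) peptide and 70uM acetyl-CoA.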
* marks the source's active call; other numbers are inactive results; u = inconclusive; x = no result shown; [ ] = dose if it differs, or a comment. Unless noted, calls follow the shape of the dose curve; as a rule, active = well fitted curve in the direction sought with a large enough effect; inconclusive = small, poorly fitted or top-dose-only effect, or another doubt; inactive = no such curve, though single readings can be large; an effect the other way counts as inactive or inconclusive. % is scaled to controls: 0 for no effect and ±100 for the full control effect.

SMILES	TrxR1 inh	GALK inh	Giardia killer	Pin1 inh	TrxR1 substrate	KAT2A inh
COc1ccccc1NS(=O)(=O)c1cccc(C(=O)N/N=C/c2ccc([N+](=O)[O-])o2)c1	40µM*	x	u	-7%	-10%	-9%
O=C(CCl)Nc1ccccc1C(=O)c1ccccc1	20µM*	6%	51	1%	-10%	-4%
CC1(C)CC(=O)C=C(c2cccs2)C1	9%[57.1 µM]	x	17	-3%	3%[57.1 µM]	x
O=C(Nc1ccc(Cc2ccncc2)cc1)c1cccc([N+](=O)[O-])c1	25%	1%	3	-13%	0%	-2%
CC(=O)CS(=O)(=O)c1ccc(Oc2ccc(S(=O)(=O)CC(C)=O)cc2)cc1	-74%	-3%	-5	u	8%[57.1 µM]	-13%
COC(=O)Cc1c(C)c2cc3c(c(C)c2oc1=O)OCN(CCc1ccc(F)cc1)C3	27%	x	x	9%	521%	28µM*
COC(=O)c1ccc(Nc2ccc3nonc3c2[N+](=O)[O-])cc1	1%[57.1 µM]	2%	-93*	1%	4%	u
Cc1cc(N2CCN(C)CC2)nc2ccc(NC(=O)Nc3ccccc3Br)cc12	27%	x	x	1%	38%	2%
COC(=O)CSc1nc2c(c(-c3ccc(O)cc3)c1C#N)CCCC2	5%[57.1 µM]	3%	-14	u	3%[57.1 µM]	-2%
CCN(CC)C(NC(=O)Cc1ccccc1)C(Cl)(Cl)Cl (stereo not given)	7.9µM*	-3%	-5	2%	11%	-12%
Cc1[nH]c2ccccc2c1C(c1ccncc1)N1CCC(C)CC1 (stereo not given)	-45%	6%	7	-1%	-5%	-12%
COc1ccc(/C=C2\CCc3ccccc3C2=O)cc1Cn1cccn1	-9%	-2%	28	u	-15%	18µM*
O=C(c1ccc(F)cc1)C(CN1CCOCC1)c1ccccc1 (stereo not given)	56µM*	7%	10	0%	-10%	-4%
Cc1ccc2c(c1)N(CC(=O)Nc1ccccc1F)C(=O)C(C)O2 (stereo not given)	-4%	x	-4	-2%	-7%	x
CCCCCCOc1ccc(/C=C/C(=O)Nc2sc3c(c2C(=O)OC)CCC3)cc1OC	-16%	x	x	1%	-8%	0%
Cc1ccc(CN(C)C(=O)C2CCC(=O)N(CC3CCCCC3)C2)o1 (stereo not given)	40µM*	0%	15	-7%	6%	3%
CC1=C(/C=C/C(C)=C/C=C/C(C)=C\CO)C(C)(C)CCC1	x	x	x	x	x	18%
CCCCCc1c2c(cc(O)c1C(=O)O)OC(=O)c1c(cc(OC)cc1C(=O)CCCC)O2	0%[57.1 µM]	-9%	-12	18µM*	3%[57.1 µM]	u
CNCc1cc2ccc(C)cc2[nH]c1=O	25µM*	3%	-10	7%	8%	-2%
CN(C)CC(CCC(CN(C)C)C(=O)c1ccccc1)C(=O)c1ccccc1 (stereo not given)	2.8µM*	-2%	3	7%	4%[57.1 µM]	-10%
CCOc1ccc(NC(=O)CSc2ccc(-c3ccco3)nn2)cc1	u	-1%	-8	0%	4%	-13%
CCc1cccc(NC(=O)C2CCCN2S(=O)(=O)c2ccc3nc(-c4ccccc4)[nH]c3c2)c1 (stereo not given)	-17%	x	x	18%	-3%	-11%
CCOC(=O)c1sc(N)nc1C(C)C	18%[57.1 µM]	1%	8	-5%	9%[57.1 µM]	u
C[C@@]12CCC3[C@@](CCC4[C@@]3(C)CCC[C@@]4(C)C(=O)N3CCCCC3)(CC1=O)C2 (stereo not given in full)	20%	x	-19	1%	0%	2%
COc1cccc(CN(C(=O)/C=C/c2ccco2)C2CCS(=O)(=O)C2)c1 (stereo not given)	13µM*	-5%	22	0%	2%	-14%
CC(=O)OCC1=C(C(=O)O)N2C(=O)C(NC(=O)CC(C)c3ccccc3)C2SC1 (stereo not given)	-16%	x	-2	-17%	7%	-8%
O=C(/C=C/c1ccc([N+](=O)[O-])cc1)Oc1ccc(/C=N/NC(=O)c2ccncc2)cc1	35µM*	-9%	-11	u	-5%	-3%
